Source: PubChem (National Center for Advancing Translational Sciences (NCATS))
This is a sample that favours compounds with a hit; in the whole collection about 3.3% have one here.
USP1 inh: Inhibitors of USP1/UAF1: Primary Screen; Ubiquitin carboxyl-terminal hydrolase 1 (Homo sapiens), O94782; recombinant USP1/UAF1, Ub-Rhodamine cleavage fluorescence; Potency, µM (highest dose often 57.1 µM), for inactives: top-dose activity change, negative = inhibition, actives largely listed as inhibitors; hit rate 0.23% among 390,000; AID 743255, 2014; also: potency is read from the fitted curve at half-maximal effect; nearly all actives have a fitted effect of over 60% in size
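USP1/UAF1 complex at 1 nM was preincubated with compound for 15 min at room temperature, then Ub-Rho substrate (150nM final) was added. Fluorescence (480/540 nm) was read kinetically, 6 reads every 60 seconds.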
WRN helicase inh: qHTS for Inhibitors of WRN Helicase | AID 651768, 2012 | WRN helicase unwinding, fluorescent forked duplex, kinetic | hit rate 0.46% among 360,000 | Potency, µM (doses to about 114 µM), for the others: top-dose activity change, negative = inhibition, actives largely listed as inhibitors; also: potency is read from the fitted curve at half-maximal effect; nearly all actives have a fitted effect of over 55% in size
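WRN at 20 nM final was preincubated with compound for 15 min at room temperature; reaction started with 100 nM forked duplex oligonucleotide carrying fluorophore and quencher plus 2 mM ATP (final). Unwinding followed kinetically by red fluorescence (ex 525/em 598 nm).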
PLK1 PBD block: qHTS for Inhibitors of PLK1-PDB (polo-like kinase 1 - polo-box domain): Primary Screen. Plk1 PBD binding of FITC phosphopeptide, fluorescence polarization. Potency, µM, inactives show max response, negative = inhibition, usual class: inhibitors. hit rate 2.8% among 360,000. AID 720504, 2013; also: potency is read from the fitted curve at half-maximal effect; series mostly up to about 57 µM; nearly all actives have a fitted effect of over 65% in size
PI5P4K alpha inh: qHTS for Inhibitors of phosphatidylinositol 5-phosphate 4-kinase (PI5P4K); Phosphatidylinositol 5-phosphate 4-kinase type-2 alpha (Homo sapiens), P48426; PI5P4Kalpha enzyme, ADP-Glo luminescence, 60 min; hits give low values; max response, %; hit rate 1.2% among 330,000; AID 652105, 2013; active = max response of -50% or lower; inconclusive = between -30% and -50%; inactive = -30% or higher; also: value at the top dose of about 77 µM
Target sequence (P48426 whole entry, looked up): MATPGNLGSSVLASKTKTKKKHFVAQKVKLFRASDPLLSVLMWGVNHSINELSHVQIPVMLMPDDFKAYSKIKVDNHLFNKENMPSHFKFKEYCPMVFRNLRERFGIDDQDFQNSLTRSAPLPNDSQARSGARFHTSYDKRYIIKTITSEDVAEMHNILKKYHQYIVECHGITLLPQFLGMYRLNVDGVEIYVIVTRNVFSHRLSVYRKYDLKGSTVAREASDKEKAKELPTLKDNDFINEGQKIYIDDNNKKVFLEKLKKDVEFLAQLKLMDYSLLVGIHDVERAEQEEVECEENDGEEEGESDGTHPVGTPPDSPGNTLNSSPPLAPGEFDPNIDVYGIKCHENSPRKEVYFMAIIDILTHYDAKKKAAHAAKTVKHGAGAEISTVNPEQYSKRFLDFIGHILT
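PI5P4Kalpha ADP-Glo assay; 5 microM ATP final; 60 min RT reaction; HEPES pH 7.4/EGTA/CHAPS, 5% DMSO; controls lacking substrate or enzyme; luminescent end-point.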
USP2a block: qHTS Assay for Inhibitors of Ubiquitin-specific Protease USP2a Using CHOP2 as the Reporter | Potency, µM (series often up to 38.3 µM), inactives show at the highest dose activity change, negative = inhibition, most hits filed as inhibitors | USP2 core, Ub-CHOP2 coupled fluorogenic reporter, 485/531 | Ubiquitin carboxyl-terminal hydrolase 2 (Homo sapiens), O75604 | hit rate 0.01% among 330,000 | AID 463254, 2010;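 also: potency is read from the fitted curve at half-maximal effect; plate controls were DMSO wells for no effect and full inhibition by NEM control for full effect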
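USP2 core (10nM final) preincubated 30min RT with compound in 20mM Tris-HCl pH 8.0, 2mM CaCl2, 2mM beta-mercaptoethanol, 0.05% CHAPS; 25nM Ub-CHOP2 plus 25nM reporter substrate added, fluorescence (Ex485/Em531) read after 60min.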
Starred values were filed as active, the others as inactive; u = inconclusive; x = not tested or not shown; ! = not confirmed by another sample; [ ] = another dose, or the depositor's remark. Unless noted, calls follow the shape of the dose curve; as a rule, active = well fitted curve in the direction sought with a large enough effect; inconclusive = small, poorly fitted or top-dose-only effect, or another doubt; inactive = no such curve, though single readings can be large; an effect the other way counts as inactive or inconclusive. Unless noted, % is scaled to controls: 0 for no effect and ±100 for the full control effect.

SMILES	USP1 inh	WRN helicase inh	PLK1 PBD block	PI5P4K alpha inh	USP2a block
COc1cc(C(=S)N2CCCC2)cc(OC)c1O	-12%	-13%	21µM*	x	2%
CN(C(=O)CC1C(=O)NCCN1Cc1ccccc1C(F)(F)F)C1CCOCC1 (centres undefined)	-9%	-8%	11µM*	-9	1%
Cc1ccccc1-c1nc(CS(=O)CC(=O)NCCc2ccc(Cl)cc2)c(C)o1 (centres undefined)	-13%	1%	19µM*	7	3%
Cc1ccc(/C=C/C(=O)Nc2cc(S(N)(=O)=O)ccc2O)cc1	-10%	-10%	21µM*	-19	0%
Cc1cc(C)c(S(=O)(=O)NCC(c2ccc(N(C)C)cc2)N2CCOCC2)c(C)c1 (centres undefined)	9%	x	x	x	x
Cc1cn2c(N)c(/C=C3\C=Nc4ccccc43)c(=O)nc2s1	-5%	5%	-19%	-13	1%
O=C(NC(=S)N1CCCc2ccccc21)c1ccc(Cl)cc1	-19%	-12%	27µM*	-21	2%
CC(C)(C)OC(=O)NCC(=O)Oc1cc2oc(=O)cc(-c3ccccc3)c2cc1Cl	-8%	-1%	u	-72*	-1%
O=S(=O)(NCCc1csc2nc(-c3ccc(Cl)cc3)nn12)c1ccc(Oc2ccccc2)cc1	-1%	x	x	x	x
CCc1oc2ccccc2c1C(=O)c1cc(Br)c(O)c(Br)c1	u	-10%	8.4µM*	-9	-2%
CN(C1CCCCC1)S(=O)(=O)c1ccc2c(c1)c(=O)c(C(=O)N1CCN(c3ccccc3)CC1)cn2C	-12%	x	x	x	x
Cc1ccccc1OCCn1c(-c2ccc(Cl)cc2)nc2ccccc2c1=O	-18%	x	x	x	x
COc1cc2c(cc1OC)C(c1ccc(Cl)cc1)N(c1ccc(C)c(F)c1)C(=O)C2 (centres undefined)	-12%	x	x	x	x
Cn1c(-c2c(N)n(CCCc3ccccc3)c3nc4ccccc4nc23)nc2ccccc21	u	-12%	-2%	x	-10%
O=[N+]([O-])c1ccc(NNC(=S)Nc2ccc(F)cc2)cc1	-11%	0%	12µM*	x	2%
CCCCOc1ccc(C(=S)N2CCC(C(N)=O)CC2)cc1	-31%	0%	u	0	2%
CCOc1cc(C(N)=O)cc(Br)c1OC	-12%	2%	30µM*	-11	1%
COc1ccc(N2C(=O)C(Cl)=C(Nc3ccccc3OC)C2=O)cc1	-20%	-10%	2%	-2	-1%
C/C(=N\NC(=O)Cc1cccn1C)c1ccc2ccccc2c1	-18%	-12%	-11%	-21	-1%
O=[N+]([O-])c1ccccc1CN1CCN(c2ncccn2)CC1	-21%	13%	u	1	-1%
O=C(CN1C(=O)COc2ccccc21)NCCCN1CCOCC1	-13%	0%	-12%	0	0%
Cc1ccc(OCCSc2nc3ccc(NC(=O)c4ccc5c(c4)OCO5)cc3s2)cc1	-9%	x	x	x	x
CN1CC=C2C(C#N)=C(N)C(C#N)(C#N)C(c3ccsc3)C2C1 (centres undefined)	-16%	-4%	u	2	14%
COc1ccc(CNC(=O)c2ccc3c(c2)N(Cc2cc(C)ccc2C)C(=O)CS3)cc1	-13%	x	x	x	x
C#CC(=O)N(c1ccc(OC)cc1OC)C(C(=O)NC1CCCC1)c1cccs1 (centres undefined)	-20%	-3%[57.1 µM]	24µM*	8	0%
SMILES	USP1 inh	WRN helicase inh	PLK1 PBD block	PI5P4K alpha inh	USP2a block
CCOc1ccc(C(CC(=O)O)NC(=O)COc2ccccc2)cc1OC (centres undefined)	2%	1%	-11%	8	4%
COc1ccccc1/C=C/c1nc(C#N)c(N2CCCCCC2)o1	-19%	x	x	x	x
Cc1ccc(C(=O)OCn2ncc(Cl)c(Cl)c2=O)cc1	-31%	-9%	u	x	-2%
C/C(=N\NC(=O)c1cccnc1)c1ccc(OC2OCCOC2Oc2ccc(/C(C)=N/NC(=O)c3cccnc3)cc2)cc1 (centres undefined)	-7%	-15%	30µM*	-22	7%
O=C(Nc1cccc(N=Cc2cc(Br)cc(Br)c2O)c1)c1ccco1	28µM*	u	u	-59*	6%
COc1cccc(C(=O)OCC(=O)NC23CC4CC(CC(C4)C2)C3)c1	-21%	-5%	0%	7	1%
CCOC(=O)c1nc(S(C)(=O)=O)ncc1N1CCOCC1	-16%	-6%	-2%	x	2%
CCOC(=O)c1ccc(C(=S)N2CCCC2)cc1	-12%	-20%	7.5µM*	-30	2%
CC(=O)c1ccc(N2CCN(c3ncnc4c3nc3n4CCCC3)CC2)cc1	-16%	x	x	x	x
COc1cc(C=NNC(=O)c2ccccc2NS(=O)(=O)c2cccs2)cc(OC)c1O	-24%	-28%	-10%	6	1%
CSc1nc(-c2ccc(Cl)cc2Cl)[nH]c(=O)c1C#N	-17%	u	u	-20	-3%
COc1ccc(OC)c(NC(=O)CSc2nnc(C3CCCCC3)n2-c2ccccc2)c1	-1%	-6%	27µM*	-11	-2%
CC(=O)c1c(C)n(C)c2ccc(OC(=O)c3ccco3)cc12	0%	7%	-8%	-7	2%
COC(=O)c1sc(S(=O)(=O)Nc2c(C)nn(C)c2C)c(C(=O)OC)c1C	-19%	4%	0%	3	4%
COc1cc(C(O)P(=O)(OCC(C)C)OCC(C)C)cc(OC)c1OC (centres undefined)	1%	4%	12µM*	-4	2%
Cc1cccc(N(CC(=O)N(C)Cc2ccccc2)S(=O)(=O)c2ccccc2)c1C	-29%	x	x	x	x
CCOC(=O)C1(C)CCCN1C(=O)c1ccc(OC)c(F)c1 (centres undefined)	x	3%	-3%	-2	x
C=CCN(C(=O)CCC(=O)O)C1CC(=O)N(c2ccc(OCCC)cc2)C1=O (centres undefined)	-21%	15%	24µM*	-19	1%
c1ccc(Cc2nnc3sc(-c4cccs4)nn23)cc1	-11%	3%	15µM*	x	0%
CCN1CCN(c2cc3c(cc2F)c(=O)c(S(=O)(=O)c2ccc(OC)cc2)cn3CC)CC1	-18%	x	x	x	x
CCc1ccc(-c2cn3c(n2)sc2cc(C(=O)NCCC4=CCCCC4)ccc23)cc1	-19%	x	x	x	x
COc1cc(/C=N/NC(=O)c2cccc3ccccc23)cc(OC)c1O	-9%	-15%	-8%	1	0%
COc1cccc(/C=N/n2c(C3CCCCC3)n[nH]c2=S)c1	-13%	-10%	21µM*	0	0%
O=c1cc(-c2ccsc2)oc2cc(-c3ccc4c(c3)OCO4)ccc12	-25%	25µM*	-14%	-9	4%
Clc1cccc(Oc2cnns2)c1Cl	-19%	-14%	3.4µM*	u	3%
O=C(CCCn1ccc2cc(S(=O)(=O)N3CCCC3)ccc21)NCc1ccc(Cl)cc1	-17%	x	x	x	x
O=C(CCn1c(=O)c2cccn2c2ccc(F)cc21)NCCc1ccccc1Cl	-6%	x	x	x	x
